From ChEMBL document CHEMBL3433997, “St. Jude Leishmania screening dataset” (2016)

Tests used:
Assay type in all cases: functional
[1] = target: Solute carrier family 2, facilitated glucose transporter member 1 (Homo sapiens) (UniProt P11166); assay: ST_JUDE_LEISH: Cytotoxicity at 2uM final concentration against transgenic Leishmania Mexicana promastigotes LmGLUT1 that are glucose transport deficient and complemented with the human glucose transporter GLUT1. Activity is measured by DNA content using SYBR green in vitro
Sequence of Solute carrier family 2, facilitated glucose transporter member 1 (Homo sapiens) (P11166 whole entry): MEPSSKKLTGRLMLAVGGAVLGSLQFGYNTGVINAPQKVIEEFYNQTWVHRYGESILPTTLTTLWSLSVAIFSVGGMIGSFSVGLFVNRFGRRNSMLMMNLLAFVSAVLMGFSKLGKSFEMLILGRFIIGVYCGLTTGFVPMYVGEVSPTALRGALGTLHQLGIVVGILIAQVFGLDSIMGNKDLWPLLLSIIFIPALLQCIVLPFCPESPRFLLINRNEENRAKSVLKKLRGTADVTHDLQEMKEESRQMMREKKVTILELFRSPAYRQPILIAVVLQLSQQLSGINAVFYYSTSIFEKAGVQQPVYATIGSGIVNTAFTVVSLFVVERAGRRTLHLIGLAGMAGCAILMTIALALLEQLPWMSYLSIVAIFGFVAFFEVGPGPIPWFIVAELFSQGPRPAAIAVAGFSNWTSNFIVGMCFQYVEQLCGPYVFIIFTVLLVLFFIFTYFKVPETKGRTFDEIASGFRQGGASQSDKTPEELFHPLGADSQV

[2] = target: Hexose transporter 1 (Plasmodium falciparum) (UniProt O97467); assay: ST_JUDE_LEISH: Cytotoxicity at 2uM final concentration against transgenic Leishmania Mexicana promastigotes LmPfHT that are glucose transport deficient and complemented with the Plasmodium falciparum hexose transporter. Activity is measured by DNA content using SYBR green in vitro
[3] = target: Glucose transporter (Leishmania mexicana) (UniProt O61059); assay: ST_JUDE_LEISH: Cytotoxicity at 2uM final concentration against transgenic Leishmania Mexicana promastigotes LmGT2 that are glucose transport deficient and complemented with the L. Mexicana glucose transporter 2. Activity is measured by DNA content using SYBR green in vitro

SMILES | inhibition [1] | inhibition [2] | inhibition [3]
N=C(N)Nc1nc(-c2cccc(NC(=O)CCCCCCCON3C(N)=NC(N)=NC34CCCCC4)c2)cs1 | 2.45% | 4.13% | 3.75%
OC1(Cc2ccccc2)CCN(Cc2cccc(-c3c[nH]c4nc(NC5CCCC5)ncc34)c2)CC1 | 9.83% | 8.36% | 6.99%
CCNC(=O)Nc1ccc(-c2cccc(-c3nc4cccc(C)c4[nH]3)c2)cc1 | 5.51% | 5.35% | 3.12%
C[C@@H](COc1ccc(-c2ccccc2)cc1)CON1C(N)=NC(N)=NC1(C)C | 69.6% | 76.5% | 50.3%
CC1CNC(c2cccc(NC(=O)Nc3cccc(C4=NC(C)CN4)c3)c2)=N1 (centres undefined) | 6.32% | 8.33% | 6.15%
NC(=O)c1cccc(Nc2nccc(Nc3ccc(Oc4cccc(Cl)c4)c(Cl)c3)n2)c1 | 10.6% | 9.87% | 7.71%
CCCCc1cc(NCc2ccncc2)nc(Nc2ccc(C)cc2)n1 | 15.4% | 5.93% | 2.33%
N=C(N)c1ccc(Nc2nc(Nc3ccc(-c4ccccc4)cc3)ncc2[N+](=O)[O-])cc1 | 3.15% | 3.65% | 3.44%
COc1ccccc1N1CCN(CCCCNC(=O)c2ccc(NC(=O)c3cc(Cl)cc(Cl)c3)cc2)CC1 | 2.07% | 3.24% | 2.92%
N#Cc1ccc2[nH]cc(C(=O)CCCCCN(Cc3ccccc3)Cc3ccccc3)c2c1 | 0.31% | -2.35% | -0.24%
CC1(C)NC(N)=NC(=N)N1OCCSCc1cc(Cl)sc1Cl | 6.6% | 7.38% | 2.82%
COc1ccc(Cc2cccc(C(C(=O)NCc3cc(Cl)cc(Cl)c3)N3CCN(C)CC3)c2)cc1 (centres undefined) | -1.02% | -1.26% | 0.4%
CCCCCCNc1cc(C)nc(NC(=N)Nc2cccc(C(F)(F)F)c2)n1 | 1.36% | 3.48% | 4.89%
CCNc1cc(C(=O)N[C@@H](Cc2ccccc2)[C@H](O)CNC23CCC(CC2)C3)cc(N2CCCCS2(=O)=O)c1 | 0.79% | -1.58% | 3.19%
COc1ccc(CNCc2ccccc2)cc1-c1ccc(S(=O)(=O)NCCN2CCCC2)c(F)c1 | 18.3% | 13% | 10.7%
CC(=O)Nc1ccc(C(=O)Nc2ccc(-c3cccc(-c4nc5cccc(C)c5[nH]4)c3)cc2)cn1 | -3.82% | -0.04% | -3.28%
O=C(/C=C/c1ccc(Cl)c(Cl)c1)NCCCCCN1CCC(NC(=O)Nc2ccc(Oc3ccccc3)cc2)C1 (centres undefined) | 2.36% | 1.54% | 0.16%
CN(C(=O)c1snnc1-c1ccccc1)C1CCN(CCCCCNC(=O)/C=C/c2ccc(Cl)c(Cl)c2)CC1 | 3.47% | 0.39% | 3.46%
CCCCCCCN(Cc1ccc(OC(C)(C)C(=O)OCC)cc1)C(=O)Nc1ccccc1OCC | -0.85% | -1.76% | -2.13%
O=C(NCc1ccc(F)cc1)c1cnc(N2CCN(c3ccncc3)CC2)c(Cl)c1 | 22.7% | 11.6% | 5.45%
Cc1cc(CNCCCCCCCNCc2ccc(Cl)cc2)ccc1O | 0.64% | 3.98% | 0.81%
Cc1ccc(C(=O)Nc2cccc(-c3ccc(N4CCN(C)CC4)nn3)c2)cc1[N+](=O)[O-] | 1.32% | -0.23% | -1.16%
COCCOCCOCCn1ccc2c3c(N)nc(N)nc3ccc21 | 4.65% | 1.94% | 2.29%
Cc1ccc(Nc2nccc(NCC(O)c3cccc(C)c3)n2)cc1 (centres undefined) | 5.47% | 4.73% | 3.22%
CSc1ccc(NC(=O)Nc2cc(C)nc3ccccc23)cc1 | 10.3% | 10.8% | 10.3%

SMILES | inhibition [1] | inhibition [2] | inhibition [3]
C=CC(=O)Nc1ccc(Cl)cc1C(O)c1ccccc1 (centres undefined) | 2.6% | 2.07% | 2.36%
CS(=O)(=O)c1ccc(CNCc2ccc(-c3ccc(-c4nc5cc(C(F)(F)F)ccc5[nH]4)cc3)cc2)cc1 | 2.96% | 1.96% | 2.3%
CC(C)[C@H](NC(=O)c1ccc(O)c(-c2ccc(Cl)c(Cl)c2)c1)C(=O)NC1CCCCCC1 | 0.48% | 0.52% | -4.76%
CCOC(=O)c1cn(CC)c2cc(F)c(OC3CC4CCC3(C)C4(C)C)cc2c1=O (centres undefined) | -1.86% | -1.79% | -3.18%
c1cc2c3c(cccc3c1)NC(CCCCCCCCC1=Nc3cccc4cccc(c34)N1)=N2 | 2.66% | 1.67% | 2.28%
CS(=O)(=O)c1ccc(-c2cnc(N)c(-c3cccc(CO)c3)c2)cc1 | 3.95% | 3.16% | 4.32%
O=C(NC1CCC1)C1CCN(C(c2ccc(Cl)cc2)c2ccc(Cl)cc2)CC1 | -0.62% | 1.93% | -0.82%
COc1ccc2nccc([C@@H](O)CN3CCC(NC(=O)c4cccc(C(=O)c5ccccc5)c4)CC3)c2c1 | -1.15% | 0.28% | 0.47%
N=C1NC(c2ccccc2)(c2ccccc2)C(=O)N1CC=Cc1ccccc1 | 7.01% | 8.66% | 4.83%
CCOc1cc(Br)c(C(C)NC(=O)c2ccccc2)cc1OCC (centres undefined) | 1.08% | 0.92% | 1.97%
Cc1cc(-c2ccc3c(c2)CCN(CCC2CCC(NC(=O)/C=C/c4cccc(F)c4)CC2)CC3)on1 (centres undefined) | 2.32% | 0.47% | 3.42%
COCCNCc1cccc(-c2cc3nccc(Nc4ccc(Oc5ccccc5)cc4)c3cc2Cl)c1 | -0.26% | 2.37% | 0.83%
COC(=O)c1cc(/C(C)=N/Nc2nc3ccccc3[nH]2)ccc1O | 4.85% | 5.41% | 1.77%
Cc1cc(N2CCCN(C)CC2)nc(Nc2ccc(Br)cc2)n1 | 5.39% | -1.23% | 1.6%
CN(C)CCNC(=O)NC1CN(c2ncnc3cc(-c4ccccc4)sc23)C1 | 5.45% | 4.29% | 4.03%
Cc1cc(O)c(-c2ccc(Oc3ccc(F)cc3)cc2)c(C)n1 | 0.78% | -0.19% | -3.08%
CCCCOc1ccccc1C(=O)NCc1csc(-c2ccccc2)n1 | -0.31% | 1.14% | 0.41%
CC(=O)Nc1ccc(CNC2Cc3ccc(-c4ccc(Cl)c(Cl)c4)cc3C2)cc1 (centres undefined) | -0.97% | -1.57% | -0.25%
Cc1nc2nc(N)nc(N)c2c(C)c1Cc1ccc(C(N)=O)cc1 | 1.68% | 1.64% | 0.21%
Cc1c(F)cc(C(=O)NC2CC2)cc1-c1ccc2c(cnn2S(=O)(=O)c2ccc(Cl)s2)c1 | 3.04% | 1.53% | 0.9%
CCc1cc(OC)c(C(=O)NC2CCN(C[C@H](O)c3ccnc4ccc(OC)cc34)CC2)cc1Br | 1.58% | -0.43% | -0.3%
CCCc1cc(OC)c(CC2c3cc(O)c(Cl)cc3C(c3ccccc3)CN2C)cc1OC (centres undefined) | 7.84% | 1.11% | 3.98%
c1ccc2c(c1)CN(Cc1cc3ccccc3[nH]1)CC1(CCN(Cc3c[nH]c4cnccc34)CC1)O2 | 1.1% | -0.02% | -0.44%
CC1Cc2ccccc2N1S(=O)(=O)c1cc(OCC(F)(F)F)ccc1OCC(F)(F)F (centres undefined) | 4.69% | 3.54% | 3.67%
O=C(Nc1cccc(-c2ccc(-c3nc4cc(C(F)(F)F)ccc4[nH]3)s2)c1)c1c[nH]cn1 | 0.15% | -0.45% | 0.77%

SMILES | inhibition [1] | inhibition [2] | inhibition [3]
Clc1cccc(C=NNc2ccnc3cc(Cl)ccc23)c1 | -1.51% | -2.17% | -3.26%
Cc1cccc(-n2c(=O)c3c4c(sc3n3c(SCCC(C)C)nnc23)CCCC4)c1 | 0.75% | 1.59% | -0.43%
CCCN1CCN(CCCNC(=O)c2cc3c(Cl)nc4ccc(C)cc4c3s2)CC1 | -1.56% | 1.08% | -1.97%
O=C(NC1CC1)C1CCN(Cc2cc3ccccc3n2Cc2ccc(Cl)cc2)CC1 | -2.52% | -1.61% | -1.79%
CCC(C)NC(=O)Nc1ccc(-c2cccc(-c3nc4cc(C(F)(F)F)ccc4[nH]3)c2)cc1 (centres undefined) | 9.64% | 8.86% | 4.56%
O=S(=O)(NCCN1CCCC1)c1ccc(-c2cccc(CNCCc3cccs3)c2)s1 | 0.02% | 2.28% | 3.42%
Nc1ncc(-c2ccc(F)cc2)cc1-c1nc2ccc(Cl)cc2[nH]1 | 4.48% | 5.54% | 2.11%
CCn1cc(CN2C(=O)C(c3ccccc3)(c3ccccc3)N=C2N)cn1 | 1.83% | 2% | -1.54%
O=C(Nc1ccsc1C(=O)NC1CCCCC1)c1ccc(F)cc1 | 0.07% | -1.32% | -0.45%
COc1ccc2[nH]c3ccccc3c(=O)c2c1 | -0.87% | 0.99% | 6.72%
Fc1cc(Cl)ccc1Nc1ccnc(Nc2ccc3cn[nH]c3c2)n1 | 12.7% | 10.7% | 5.1%
Cc1nc(C)c(-c2ccc(C(=O)c3ccc(Cl)cc3)cc2)c(O)c1Br | 1.02% | 1.24% | 0.57%
COc1ccc2nccc(N(C)CC3(O)CCC(NCc4cc5c(cn4)OCCO5)CC3)c2n1 (centres undefined) | 1.51% | 1.7% | 1.71%
Oc1ccc(CCNc2nc(NCCCOc3cccc(CN4CCCCC4)c3Cl)nc(N3CCNCC3)n2)cc1 | 3.62% | 1.93% | 3.74%
COc1cccc(OC(C)(C)c2nc(N[C@@H](C)c3ccccc3)c3cn[nH]c3n2)c1 | 1.92% | -1.84% | -1.65%
COc1cc(C2=NN(S(=O)(=O)c3c(Cl)cc(Cl)cc3Cl)CCCC2)ccc1Cl | 2.1% | 2.71% | 4.36%
CS(=O)(=O)CCNCc1ccc(-c2ccc3ncnc(Nc4ccc(OCc5ccccc5)c(Cl)c4)c3c2)o1 | -0.18% | -1.51% | -1.49%
Nc1nc(N)c2c(Oc3ccc(Cl)c(Cl)c3)cccc2n1 | 0.48% | -0.05% | -3.94%
CCn1c(-c2nonc2N)nc2c(-c3cccc(NC(=O)Nc4ccc(C#N)cc4)c3)ncc(OCCCN)c21 | 1.92% | -0.33% | 2.67%
O=C(Nc1ccc2c(c1)CCC2)c1ccc(CN2CCCN(Cc3cccc(O)c3)CC2)cc1 | 11.2% | 12.1% | 9.95%
COc1ccc(CN(C)CCCCc2ccc(NC(=O)COc3cccc4sc5ccccc5c(=O)c34)cc2)cc1OC | 1.62% | -3.06% | 0.59%
O=[N+]([O-])c1cccc(CNCC2CCC(CNCc3cccc([N+](=O)[O-])c3)CC2)c1 (centres undefined) | 2.25% | -2.59% | 1.26%
C=CC[C@H](C[C@H](O)[C@H](Cc1ccccc1)NC(=O)c1ccc(-n2cccn2)cc1)C(=O)NC1CCCCC1 | 9.63% | 9.73% | 9.59%
